# Myeloid diff MLP – promotes myeloid progenitor differentiation; calls only at 10 µM; ER-HoxA9 myeloid progenitors, lysozyme-GFP differentiation, flow cytometry; AID 624256; actives 1% (n = 360,000);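 active means normalized GFP-positive differentiation at or above the plate's own cutoff, the solvent-only control mean plus 3 SD; inconclusive means no clear call, values can overlap the other calls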;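 further: cells exposed to compound for four days before flow analysis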
# NOD2-RIPK2 inh – inhibitors of human NOD2-RIPK2 interaction; CHO BLA complementation NOD2-RIPK2, CCF4 ratio; inhibition, % at 4.98 µM; actives 0.38% (n = 360,000); AID 624267; in the data active means inhibition above about 21%;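 further: 0% = vehicle only and 100% = reference blocker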
# TLR4 MyD88 comp – inhibitors of human TLR4-MyD88 binding; actives 0.18% (n = 200,000); HeLa CL3-4 TLR4/MyD88 BLA complementation, FRET ratio; inhibition, % at 8.4 µM; O00206+Q99836; in the data active means inhibition above about 25%;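 further: 0% = vehicle and 100% = reference inhibitor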
# Target sequence (O00206 whole entry, looked up): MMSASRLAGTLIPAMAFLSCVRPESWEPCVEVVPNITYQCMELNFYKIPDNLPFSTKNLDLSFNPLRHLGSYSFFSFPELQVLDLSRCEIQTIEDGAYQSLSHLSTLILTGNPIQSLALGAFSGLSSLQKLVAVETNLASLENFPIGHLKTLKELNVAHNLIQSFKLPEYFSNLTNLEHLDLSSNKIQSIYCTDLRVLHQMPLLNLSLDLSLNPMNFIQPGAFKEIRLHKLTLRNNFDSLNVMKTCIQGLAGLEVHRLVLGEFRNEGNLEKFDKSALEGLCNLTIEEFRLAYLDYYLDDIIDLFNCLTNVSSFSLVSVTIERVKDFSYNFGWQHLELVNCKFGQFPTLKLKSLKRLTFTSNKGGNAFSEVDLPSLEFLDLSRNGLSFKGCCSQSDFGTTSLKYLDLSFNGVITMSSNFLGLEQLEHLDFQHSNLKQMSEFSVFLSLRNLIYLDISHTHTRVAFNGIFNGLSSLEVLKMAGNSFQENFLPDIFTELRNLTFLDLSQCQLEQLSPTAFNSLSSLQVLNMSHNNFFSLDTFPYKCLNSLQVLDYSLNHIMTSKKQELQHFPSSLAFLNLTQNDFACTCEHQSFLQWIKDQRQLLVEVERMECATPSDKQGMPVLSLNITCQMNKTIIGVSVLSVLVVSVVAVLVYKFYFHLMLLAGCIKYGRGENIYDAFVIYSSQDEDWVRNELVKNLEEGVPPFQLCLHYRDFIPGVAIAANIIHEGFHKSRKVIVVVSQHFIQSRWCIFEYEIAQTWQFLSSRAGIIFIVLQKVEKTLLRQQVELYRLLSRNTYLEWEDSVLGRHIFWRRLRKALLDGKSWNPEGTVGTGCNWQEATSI
# Target sequence (Q99836 whole entry, looked up): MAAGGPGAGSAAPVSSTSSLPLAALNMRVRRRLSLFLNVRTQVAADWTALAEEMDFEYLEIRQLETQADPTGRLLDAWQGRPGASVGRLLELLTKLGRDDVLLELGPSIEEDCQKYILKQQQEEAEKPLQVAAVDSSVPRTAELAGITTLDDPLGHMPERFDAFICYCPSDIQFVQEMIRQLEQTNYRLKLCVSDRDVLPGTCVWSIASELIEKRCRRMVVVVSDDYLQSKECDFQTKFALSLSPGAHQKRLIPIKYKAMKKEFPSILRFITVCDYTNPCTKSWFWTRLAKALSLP
# TLR9-MyD88 block – blocks human TLR9 binding to MyD88; Q9NR96+Q99836; CHO BLA complementation TLR9-MyD88, CCF4 FRET ratio; inhibition, % at 4.98 µM; actives 0.21% (n = 340,000); AID 504734;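 active means inhibition above the mean over all tested compounds plus 3 SD, cut at about 21% in these data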;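 further: 0% = DMSO only wells and 100% = clavulanate BLA inhibitor control wells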
# ABCB6 inh 2 – inhibitors of human ABC transporter ABCB6; K562-ABCB6 porphyrin accumulation, flow cytometry, 1 h; active compounds read low; Q9NP58; fluorescence ratio to DMSO, % at 10 µM; actives 0.19% (n = 360,000);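 active means fluorescence ratio to DMSO below 75%, the collection mean minus 3 SD; inconclusive means too few cells collected in the well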;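 further: signal is porphyrin accumulated inside mitochondria; 100% equals median channel fluorescence of DMSO control wells; lower ratio means ABCB6 inhibition with less porphyrin fluorescence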
# ABCB6 inh CP1 – blocks the human ABCB6 transporter | K562-ABCB6 porphyrin accumulation, flow cytometry, 1 h; active compounds read low | 700 tested, under 10 active | shares compounds with ABCB6 inh 2 | ratio response (% of DMSO), % at 10 µM;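 active means repeat-averaged ratio response below 75% of DMSO, the collection mean minus 3 SD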;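 further: median porphyrin fluorescence at 575 nm with 488 nm excitation from mitochondria; lower ratio means less porphyrin signal so ABCB6 inhibition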
# K562 vector FC – activity in empty-vector K562 counter-screen for ABCB6 inhibitors; shares compounds with ABCB6 inh 2; K562 empty-vector cells, flow cytometry fluorescence, 1 h; percent response (fluorescence), % at 100 µM; 25 tested, under 10 active;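 active means compounds whose half-maximal effective concentration is below 100 µM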
# The depositor's hits bear a star; i = inactive; ? = inconclusive; . = no result shown. In the library only some 1.7% were active in any assay of this set; here they are far more common.
SMILES,Myeloid diff MLP,NOD2-RIPK2 inh,TLR4 MyD88 comp,TLR9-MyD88 block,ABCB6 inh 2,ABCB6 inh CP1,others
Nc1nonc1-n1nncc1-c1ccccc1,i,6,-32,-7,6.0*,100,
Cc1cc(C)cc(OCc2ccc(C(=O)N3N=C(C(F)F)CC3(O)C(F)F)o2)c1 (centres undefined),i,9,-3,0,97,101,
COc1ccc(C2=[N+](C)CCn3cccc32)c(OC)c1,i,-1,-18,-7,101,.,
Cc1ccc(/C=C2/NC(=O)N(c3ccccc3)C2=O)o1,i,6,19,2,107,.,
Fc1ccccc1CNc1nc(-c2cccnc2)nc2ccccc12,i,-5,.,-7,101,.,
Cc1ccc(S(=O)(=O)CCC(=O)Nc2nc(-c3cccnc3)cs2)cc1,?,-12,.,-9,95,.,
CCOc1ccccc1NC(=O)c1nc(S(=O)(=O)Cc2ccccc2)ncc1Cl,?,15,.,9,44*,.,K562 vector FC=276
CC(=O)Nc1ccc(SCc2c(C)noc2C)cc1,i,-8,.,-4,96,.,
COc1ccc2oc(-c3ccc(NC(=O)c4ccc(N5CCOCC5)c([N+](=O)[O-])c4)cc3)nc2c1,i,6,1,7,60*,98,
COc1ccc(C#Cc2ccc(C3=CC(=O)CC(C)(C)C3=O)cc2)cc1,i,-3,.,-2,98,.,
COCCNC(=O)CCc1nnc2ccc(N3CCC(C)CC3)nn12,i,-12,.,5,96,101,
CC1CCN(c2ccc3nnc(CCC(=O)NC(C)C)n3n2)CC1,i,-9,.,-11,97,91,
O=C(CCc1nc(-c2ccccc2Cl)no1)NC1CCCCC1,i,-5,.,-1,73*,99,
COc1ccc(NC(=O)C2(C)Cc3c(-c4ccc(C(N)=O)cc4)ccnc3O2)cn1 (centres undefined),i,-4,.,.,97,99,
CN(C(=O)COC(=O)/C=C/c1ccccc1)C1CCS(=O)(=O)C1 (centres undefined),i,-12,.,6,91,.,
CNC(=O)c1c[nH]n2c(=O)c(Cc3ccccc3F)c(C)nc12,i,-7,-1,-3,107,116,
O=C(Nc1cccc(C(F)(F)F)c1)C1Cc2c(-c3ccccc3Oc3ccccc3)ccnc2O1 (centres undefined),i,-7,.,.,87,99,
CC(C)(C)c1ccc(CC(=O)N2CCC2(C)C(=O)NS(=O)(=O)c2cccc(C#N)c2)cc1 (centres undefined),i,-16,.,.,61*,102,
CCCC1=[N+](CC(C)=O)CCn2c(C)ccc21,i,-3,-2,-6,95,.,
CC(=O)Nc1cccc(-c2ccnc3c2CC(C(=O)Nc2cccnc2)O3)c1 (centres undefined),i,2,.,.,108,99,
Cc1ccsc1CNC(=O)C1(C)CCN1C(C)C (centres undefined),i,1,.,.,71*,100,
COc1ccc(-c2cc(C(=O)Nc3cc(C)nn3-c3ccccc3)no2)cc1,i,-11,2,-8,98,.,
CC1CN(c2ncnc3c2oc2ccccc23)CC(C)O1 (centres undefined),i,-3,-7,-6,94,.,
CCOC(=O)C1(CCOc2ccccc2)CCN(Cc2cccc(OC)c2O)CC1,i,-4,.,-8,94,.,
CC(C)(C(=O)N1CCC1(C)C(=O)NC1Cc2ccccc2C1)c1ccccc1 (centres undefined),i,-3,.,.,97,.,
SMILES,Myeloid diff MLP,NOD2-RIPK2 inh,TLR4 MyD88 comp,TLR9-MyD88 block,ABCB6 inh 2,ABCB6 inh CP1,others
O=Nc1c(O)c2ccccc2c2ccccc12,?,6,.,8,105,.,
CC(C)c1ccc(CC(=O)N2CCC2(C)C(=O)NS(=O)(=O)c2cccc(OC(F)F)c2)cc1 (centres undefined),i,-5,.,.,95,97,
CCc1cc(=O)oc2c(C)c(OCC(=O)N3CCCc4ccccc43)ccc12,i,7,0,-11,74*,99,
Cc1ccc(F)c(S(=O)(=O)NC(=O)C2(C)CCN2C(=O)Cc2ccccc2Cl)c1 (centres undefined),i,-4,.,.,94,100,
CC(C)=CCc1c(O)ccc(C(=O)Cc2ccccc2)c1O,i,9,3,9,64*,96,
COc1ccc(C(c2nnnn2CCc2ccccc2)N2CCN(C3CCCC3)CC2)cc1 (centres undefined),i,0,-8,8,97,.,
Cc1ccc(S(=O)(=O)c2nc(S(C)(=O)=O)sc2N2CCC(O)CC2)cc1,i,-1,.,-6,103,.,
Cc1nc(N2CCN(Cc3ccc4c(c3)OCO4)CC2)nc2c1C(=O)CC(c1ccco1)C2 (centres undefined),i,-12,-2,0,73*,198,
Cc1c(NC(=O)c2cc(-c3ccccc3)nc3ccccc23)c(=O)n(-c2ccccc2)n1C,i,0,.,-2,99,.,
CC(=O)Nc1ccc(/C=C/c2nc(-c3ccccc3O)n[nH]2)cc1,.,11,.,0,86,.,
COc1cc(CN2CCCC(CO)(Cc3cccc(Cl)c3)C2)cc2c1OCO2 (centres undefined),i,-11,-1,-5,96,.,
CCCCCN(C(=O)CCC(=O)OC(C)C(=O)Nc1ccccc1C)c1c(N)n(CCCC)c(=O)[nH]c1=O (centres undefined),i,-41,.,4,98,103,
Cc1cc(NC(=O)CN(C)S(=O)(=O)c2cnc[nH]2)ccc1Br,i,-12,.,12,96,.,
Cc1ccc(C(=O)OCC(=O)c2c[nH]c3ccccc23)cc1S(=O)(=O)N1CCCCC1,i,-7,3,8,70*,99,
O=C(O)c1ccc(CNCc2cccc(OCc3ccc(F)cc3)c2)cc1,i,-4,.,-2,96,.,
CCOc1ccc(CNC(=O)CCS(=O)(=O)Cc2ccccc2C)cc1OC,i,3,0,-8,104,.,
CC(=O)Nc1ccc(-c2ccnc3c2CC(C)(C(=O)Nc2cccc(Oc4ccccc4)c2)O3)cc1 (centres undefined),i,-2,.,.,95,101,
Cc1ccc(-c2csc3ncnc(N4CCN(S(=O)(=O)c5cccs5)CC4)c23)cc1,i,9,.,-8,74*,97,
Cc1cc(C)n(-c2nnc3n2N=C(c2ccccc2)CS3)n1,i,-7,5,-7,99,.,
COc1ccccc1C1CC(=O)Nc2c1c(=O)n(C)c(=O)n2C (centres undefined),i,-10,4,-5,99,.,
